Measured values as given in the supplement of paper PMC4466140.

How the values were obtained:
Assay in all cases: SPOT peptide array binding signal intensity (averaged, normalized) (arbitrary units (background-subtracted, floor 0; scale differs between SH3 domains)); higher = stronger binding of the SH3 domain to the peptide
SpBzz1-D2 = target: SpBzz1-D2
Method in brief: (§1)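 The binding signal is the normalized, background-subtracted spot intensity averaged over replicates; its arbitrary units differ between domains. It was obtained by incubating 10 μg/ml GST-fused SH3 domains from four yeast species overnight at 4°C in TBS-based blocking buffer on cellulose membranes with synthetic 15-mer peptides, cysteines replaced by serines, then detecting with anti-GST antibody, HRP anti-mouse secondary and luminol.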

SpCyk3 = target: SpCyk3
Method in brief: as §1

SpHof1 = target: SpHof1
Method in brief: as §1

SpHof1-2 = target: SpHof1-2
Method in brief: as §1

SpHof1-3 = target: SpHof1-3
Method in brief: as §1

SpHse1 = target: SpHse1
Method in brief: as §1

SpLsb1 = target: SpLsb1
Method in brief: as §1

SpLsb4 = target: SpLsb4
Method in brief: as §1

SpMyo1 = target: SpMyo1
Method in brief: as §1

SpNbp2 = target: SpNbp2
Method in brief: as §1

SpPex13 = target: SpPex13
Method in brief: as §1

SpRvs167 = target: SpRvs167
Method in brief: as §1

SpSla1-D1-D2 = target: SpSla1-D1-D2
Method in brief: as §1

SpSla1-D3 = target: SpSla1-D3
Method in brief: as §1

AgAbp1 = target: AgAbp1
Method in brief: as §1

AgBbc1 = target: AgBbc1
Method in brief: as §1

AgBem1-D1 = target: AgBem1-D1
Method in brief: as §1

AgBzz1-D1 = target: AgBzz1-D1
Method in brief: as §1

AgBzz1-D2 = target: AgBzz1-D2
Method in brief: as §1

AgCyk3 = target: AgCyk3
Method in brief: as §1

AgFus1 = target: AgFus1
Method in brief: as §1

AgHof1 = target: AgHof1
Method in brief: as §1

AgHse1 = target: AgHse1
Method in brief: as §1

AgLsb1 = target: AgLsb1
Method in brief: as §1

AgLsb4 = target: AgLsb4
Method in brief: as §1

AgMyo5 = target: AgMyo5
Method in brief: as §1

AgNbp2 = target: AgNbp2
Method in brief: as §1

AgRvs167 = target: AgRvs167
Method in brief: as §1

AgSho1 = target: AgSho1
Method in brief: as §1

AgSla1-D1-D2 = target: AgSla1-D1-D2
Method in brief: as §1

AgSla1-D3 = target: AgSla1-D3
Method in brief: as §1

CaAbp1-D1 = target: CaAbp1-D1
Method in brief: as §1

CaAbp1-D2 = target: CaAbp1-D2
Method in brief: as §1

CaBbc1 = target: CaBbc1
Method in brief: as §1

CaBem1-D1 = target: CaBem1-D1
Method in brief: as §1

CaBzz1-D1 = target: CaBzz1-D1
Method in brief: as §1

CaBzz1-D2 = target: CaBzz1-D2
Method in brief: as §1

CaCyk3 = target: CaCyk3
Method in brief: as §1

CaFus1 = target: CaFus1
Method in brief: as §1

CaHof1 = target: CaHof1
Method in brief: as §1

CaHse1 = target: CaHse1
Method in brief: as §1

CaLsb1 = target: CaLsb1
Method in brief: as §1

CaLsb4 = target: CaLsb4
Method in brief: as §1

CaMyo5 = target: CaMyo5
Method in brief: as §1

B1: unnamed (peptide)
chain: NFFRKKLGIPRKLKR
With B1 the “SPOT peptide array binding signal intensity” value (SpBzz1-D2) was no more than 0, the “SPOT peptide array binding signal intensity” value (SpCyk3) was no more than 0 and the “SPOT peptide array binding signal intensity” value (SpHof1) was 87. For the same binder, the “SPOT peptide array binding signal intensity” value (SpHof1-2) was 1.25, the “SPOT peptide array binding signal intensity” value (SpHof1-3) was 998 and the “SPOT peptide array binding signal intensity” value (SpHse1) was 1560. The “SPOT peptide array binding signal intensity” value (SpLsb1) was 25.5, the “SPOT peptide array binding signal intensity” value (SpLsb4) was 19 and the “SPOT peptide array binding signal intensity” value (SpMyo1) was 0.5. For the same binder, the “SPOT peptide array binding signal intensity” value (SpNbp2) was 63.5, the “SPOT peptide array binding signal intensity” value (SpPex13) was 5 and the “SPOT peptide array binding signal intensity” value (SpRvs167) was 3.67. The “SPOT peptide array binding signal intensity” value (SpSla1-D1-D2) was no more than 0 and the “SPOT peptide array binding signal intensity” value (SpSla1-D3) was 17.5.

B2: unnamed (peptide)
chain: KWVRRPKLMTPLTFS
In the case of B2, the “SPOT peptide array binding signal intensity” value (AgAbp1) is reported as 205, the “SPOT peptide array binding signal intensity” value (AgBbc1) is reported as 73.5 and the “SPOT peptide array binding signal intensity” value (AgBem1-D1) is reported as 169. The “SPOT peptide array binding signal intensity” value (AgBzz1-D1) was 25, the “SPOT peptide array binding signal intensity” value (AgBzz1-D2) was 8 and the “SPOT peptide array binding signal intensity” value (AgCyk3) was 3. The “SPOT peptide array binding signal intensity” value (AgFus1) was 754, the “SPOT peptide array binding signal intensity” value (AgHof1) was 110 and the “SPOT peptide array binding signal intensity” value (AgHse1) was 818. The “SPOT peptide array binding signal intensity” value (AgLsb1) was 495, the “SPOT peptide array binding signal intensity” value (AgLsb4) was 71 and the “SPOT peptide array binding signal intensity” value (AgMyo5) was no more than 0. The “SPOT peptide array binding signal intensity” value (AgNbp2) was 371, the “SPOT peptide array binding signal intensity” value (AgRvs167) was 8 and the “SPOT peptide array binding signal intensity” value (AgSho1) was 185. For the same binder, the “SPOT peptide array binding signal intensity” value (AgSla1-D1-D2) was 275, the “SPOT peptide array binding signal intensity” value (AgSla1-D3) was 11.2 and the “SPOT peptide array binding signal intensity” value (CaAbp1-D1) was 498. For the same binder, the “SPOT peptide array binding signal intensity” value (CaAbp1-D2) was 297, the “SPOT peptide array binding signal intensity” value (CaBbc1) was 192 and the “SPOT peptide array binding signal intensity” value (CaBem1-D1) was 329. For the same binder, the “SPOT peptide array binding signal intensity” value (CaBzz1-D1) was 164, the “SPOT peptide array binding signal intensity” value (CaBzz1-D2) was 121 and the “SPOT peptide array binding signal intensity” value (CaCyk3) was 45. For the same binder, the “SPOT peptide array binding signal intensity” value (CaFus1) was 1360, the “SPOT peptide array binding signal intensity” value (CaHof1) was 1.5 and the “SPOT peptide array binding signal intensity” value (CaHse1) was 180. The “SPOT peptide array binding signal intensity” value (CaLsb1) was 7, the “SPOT peptide array binding signal intensity” value (CaLsb4) was 346 and the “SPOT peptide array binding signal intensity” value (CaMyo5) was 11.5.
